# From the supplement of paper PMC8728848
# This is one part of a sample in which the strongest signals are shown more often than they occur.
# Legend:
# Assay in all cases: glycan array binding signal (z-score within array); higher = stronger binding
# Settings in all cases: glycan notation: IUPAC condensed, linker removed
# [1] = target: Fuc(a1-2)Gal(b1-3)[Fuc(a1-4)]GlcNAc(b1-3)[Gal(b1-4)GlcNAc(b1-6)]Gal(b1-4)Glc
# In short: (§1)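 The binding signal is a Z-score computed within each array. Data were drawn from 3228 arrays in the Consortium for Functional Glycomics database, restricted to those with a known protein sequence. Scores were averaged over arrays of the same protein sequence at different concentrations or buffers, and over linkers, and negative values can be taken as non-binding.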
# [2] = target: Fuc(a1-2)Gal(b1-4)Glc6S
# In short: as §1
# [3] = target: Fuc(a1-2)Gal(b1-4)GlcNAc(b1-3)Gal(b1-4)GlcNAc(b1-2)Man(a1-3)[Fuc(a1-2)Gal(b1-4)GlcNAc(b1-3)Gal(b1-4)GlcNAc(b1-2)Man(a1-6)]Man(b1-4)GlcNAc(b1-4)GlcNAc
# In short: as §1
# [4] = target: Fuc(a1-2)Gal(b1-4)[Fuc(a1-3)]GlcNAc(b1-2)Man(a1-3)[Fuc(a1-2)Gal(b1-4)[Fuc(a1-3)]GlcNAc(b1-2)Man(a1-6)]Man(b1-4)GlcNAc(b1-4)[Fuc(a1-6)]GlcNAc
# In short: as §1
# [5] = target: Fuc(a1-2)Gal6S(b1-3)GlcNAc6S
# In short: as §1
# [6] = target: Fuc(a1-2)Gal6S(b1-4)Glc6S
# In short: as §1
# [7] = target: Fuc(a1-2)[Gal(a1-3)]Gal(b1-3)GlcNAc(b1-2)Man(a1-3)[Fuc(a1-2)[Gal(a1-3)]Gal(b1-3)GlcNAc(b1-2)Man(a1-6)]Man(b1-4)GlcNAc(b1-4)[Fuc(a1-6)]GlcNAc
# In short: as §1
# [8] = target: Fuc(a1-2)[Gal(a1-3)]Gal(b1-4)GlcNAc(b1-3)GalNAc
# In short: as §1
# [9] = target: Fuc(a1-2)[GalNAc(a1-3)]Gal(b1-4)[Fuc(a1-3)]GlcNAc
# In short: as §1
# [10] = target: Fuc(a1-3)[Gal(b1-4)]GlcNAc(b1-2)Man(a1-3)[Fuc(a1-3)[Gal(b1-4)]GlcNAc(b1-2)Man(a1-6)]Man(b1-4)GlcNAc(b1-4)GlcNAc
# In short: as §1
# [11] = target: Fuc(a1-3)[Gal(b1-4)]GlcNAc(b1-6)[Neu5Ac(a2-3)Gal(b1-3)]GalNAc
# In short: as §1
# [12] = target: Gal(a1-2)Gal
# In short: as §1
# [13] = target: Gal(a1-3)Gal(b1-3)GlcNAc(b1-2)Man(a1-3)[Gal(a1-3)Gal(b1-3)GlcNAc(b1-2)Man(a1-6)]Man(b1-4)GlcNAc(b1-4)GlcNAc
# In short: as §1
# [14] = target: Gal(b1-3)Gal(b1-4)GlcNAc
# In short: as §1
# [15] = target: Gal(b1-3)[Fuc(a1-4)]GlcNAc
# In short: as §1
# [16] = target: Gal(b1-3)[Neu5Ac(a2-6)]GlcNAc
# In short: as §1
# [17] = target: Gal(b1-3)[Neu5Ac(b2-6)]GlcNAc
# In short: as §1
# [18] = target: Gal(b1-4)GlcNAc(b1-2)Man(a1-3)[Gal(b1-4)GlcNAc(b1-2)Man(a1-6)]Man(b1-4)GlcNAc(b1-4)GlcNAc
# In short: as §1
# [19] = target: Gal(b1-4)GlcNAc(b1-2)Man(a1-3)[Gal(b1-4)GlcNAc(b1-2)Man(a1-6)]Man(b1-4)GlcNAc(b1-4)[Fuc(a1-6)]GlcNAc
# In short: as §1
# [20] = target: Gal(b1-4)GlcNAc(b1-2)Man(a1-3)[Man(a1-6)]Man(b1-4)GlcNAc(b1-4)GlcNAc
# In short: as §1
# [21] = target: Gal3S(b1-4)GlcNAc6S
# In short: as §1
# [22] = target: Gal3S4S(b1-4)GlcNAc
# In short: as §1
# [23] = target: GalNAc3S(b1-4)[Fuc(a1-3)]GlcNAc
# In short: as §1
# [24] = target: Glc(a1-6)Glc(a1-6)Glc
# In short: as §1
# [25] = target: GlcNAc(b1-2)[GlcNAc(b1-4)]Man(a1-3)[GlcNAc(b1-2)Man(a1-6)]Man(b1-4)GlcNAc(b1-4)GlcNAc
# In short: as §1
# [26] = target: GlcNAc(b1-3)Gal(b1-4)GlcNAc(b1-3)Gal(b1-4)GlcNAc(b1-3)GalNAc
# In short: as §1
# [27] = target: Man(a1-2)Man(a1-2)Man(a1-3)Man
# In short: as §1
# [28] = target: Man(a1-2)Man(a1-2)Man(a1-3)[Man(a1-2)Man(a1-3)[Man(a1-2)Man(a1-6)]Man(a1-6)]Man(b1-4)GlcNAc(b1-4)GlcNAc
# In short: as §1
# [29] = target: Man(a1-2)Man(a1-2)Man(a1-3)[Man(a1-2)Man(a1-6)[Man(a1-3)]Man(a1-6)]Man(b1-4)GlcNAc(b1-4)GlcNAc
# In short: as §1
# [30] = target: Man(a1-2)Man(a1-3)[Man(a1-3)[Man(a1-6)]Man(a1-6)]Man(b1-4)GlcNAc(b1-4)GlcNAc
# In short: as §1
# [31] = target: Man(a1-2)Man(a1-3)[Man(a1-6)]Man(a1-6)[Man(a1-2)Man(a1-3)]Man(b1-4)GlcNAc(b1-4)GlcNAc
# In short: as §1
# [32] = target: Man(a1-2)Man(a1-6)[Man(a1-3)]Man(a1-6)[Man(a1-2)Man(a1-2)Man(a1-3)]Man(b1-4)GlcNAc(b1-4)GlcNAc
# In short: as §1
# [33] = target: Man(a1-3)[Man(a1-6)]Man(a1-6)[Man(a1-2)Man(a1-3)]Man(b1-4)GlcNAc(b1-4)GlcNAc
# In short: as §1
# [34] = target: Man(a1-3)[Man(a1-6)]Man(a1-6)[Man(a1-3)]Man(b1-4)GlcNAc(b1-4)GlcNAc
# In short: as §1
# [35] = target: Man(a1-3)[Man(a1-6)]Man(b1-4)GlcNAc(b1-4)GlcNAc
# In short: as §1
# [36] = target: Neu5Ac(a2-3)Gal(b1-4)GlcNAc(b1-2)Man(a1-3)[GlcNAc(b1-4)][Neu5Ac(a2-3)Gal(b1-4)GlcNAc(b1-2)Man(a1-6)]Man(b1-4)GlcNAc(b1-4)GlcNAc
# In short: as §1
# [37] = target: Neu5Ac(a2-3)Gal(b1-4)GlcNAc(b1-3)[Neu5Ac(a2-3)Gal(b1-4)GlcNAc(b1-6)]GalNAc
# In short: as §1
# [38] = target: Neu5Ac(a2-3)Gal(b1-4)[Fuc(a1-3)]GlcNAc(b1-6)[Gal(b1-3)]GalNAc
# In short: as §1
# [39] = target: Neu5Ac(a2-3)Gal6S(b1-4)GlcNAc
# In short: as §1
# [40] = target: Neu5Ac(a2-3)[GalNAc(b1-4)]Gal(b1-4)GlcNAc
# In short: as §1
# [41] = target: Neu5Ac(a2-6)Gal(b1-4)GlcNAc
# In short: as §1
# [42] = target: Neu5Ac(a2-6)Gal(b1-4)GlcNAc(b1-3)Gal(b1-4)GlcNAc(b1-2)Man(a1-3)[Neu5Ac(a2-6)Gal(b1-4)GlcNAc(b1-3)Gal(b1-4)GlcNAc(b1-2)Man(a1-6)]GalNAc
# In short: as §1
# [43] = target: Neu5Ac(a2-6)Gal(b1-4)GlcNAc(b1-6)[Gal(b1-3)GlcNAc(b1-3)]Gal(b1-4)Glc
# In short: as §1
# [44] = target: Neu5Ac(a2-8)Neu5Ac(a2-3)[Gal(b1-3)GalNAc(b1-4)]Gal(b1-4)Glc
# In short: as §1
# [45] = target: Neu5Ac(a2-8)Neu5Ac(a2-8)Neu5Ac(a2-8)Neu5Ac(a2-3)[GalNAc(b1-4)]Gal(b1-4)Glc
# In short: as §1
# [46] = target: Neu5Gc(a2-3)Gal(b1-4)GlcNAc(b1-3)Gal(b1-4)GlcNAc(b1-2)Man(a1-3)[Neu5Gc(a2-3)Gal(b1-4)GlcNAc(b1-3)Gal(b1-4)GlcNAc(b1-2)Man(a1-6)]Man(b1-4)GlcNAc(b1-4)GlcNAc
# In short: as §1
# [47] = target: Neu5Gc(a2-3)Gal(b1-4)[Fuc(a1-3)]GlcNAc
# In short: as §1
# [48] = target: Neu5Gc(a2-8)Neu5Gc(a2-3)Gal(b1-4)GlcNAc
# In short: as §1
binder,measurement,setting,value
"Nictaba (Nicotiana tabacum), Q94EW1 (protein) MQGQWIAARDLSITWVDNPQYWTWKTVDPNIEVAELRRVAWLDIYGKIETKNLIRKTSYAVYLVFKLTDNPRELERATASLRFVNEVAEGAGIEGTTVFISKKKKLPGELGRFPHLRSDGWLEIKLGEFFNNLGEDGEVEMRLMEINDKTWKSGIIVKGFDIRPN",glycan array binding signal (z-score),[1],-0.29
same,glycan array binding signal (z-score),[2],-0.254
same,glycan array binding signal (z-score),[3],3.54
same,glycan array binding signal (z-score),[4],5.19
same,glycan array binding signal (z-score),[5],-0.381
same,glycan array binding signal (z-score),[6],-0.234
same,glycan array binding signal (z-score),[7],-0.187
same,glycan array binding signal (z-score),[8],-0.273
same,glycan array binding signal (z-score),[9],-0.307
same,glycan array binding signal (z-score),[10],5.57
same,glycan array binding signal (z-score),[11],-0.295
same,glycan array binding signal (z-score),[12],-0.289
same,glycan array binding signal (z-score),[13],-0.148
same,glycan array binding signal (z-score),[14],-0.321
same,glycan array binding signal (z-score),[15],-0.271
same,glycan array binding signal (z-score),[16],-0.332
same,glycan array binding signal (z-score),[17],-0.39
same,glycan array binding signal (z-score),[18],3.74
same,glycan array binding signal (z-score),[19],1.64
same,glycan array binding signal (z-score),[20],3.52
same,glycan array binding signal (z-score),[21],-0.163
same,glycan array binding signal (z-score),[22],-0.289
same,glycan array binding signal (z-score),[23],-0.387
same,glycan array binding signal (z-score),[24],-0.295
same,glycan array binding signal (z-score),[25],-0.101
same,glycan array binding signal (z-score),[26],-0.388
same,glycan array binding signal (z-score),[27],-0.29
same,glycan array binding signal (z-score),[28],3.93
same,glycan array binding signal (z-score),[29],4
same,glycan array binding signal (z-score),[30],4.38
same,glycan array binding signal (z-score),[31],4.07
same,glycan array binding signal (z-score),[32],4.83
same,glycan array binding signal (z-score),[33],6.51
same,glycan array binding signal (z-score),[34],4.21
same,glycan array binding signal (z-score),[35],3.44
same,glycan array binding signal (z-score),[36],-0.37
same,glycan array binding signal (z-score),[37],-0.389
same,glycan array binding signal (z-score),[38],-0.249
same,glycan array binding signal (z-score),[39],-0.272
same,glycan array binding signal (z-score),[40],-0.269
same,glycan array binding signal (z-score),[41],-0.276
same,glycan array binding signal (z-score),[42],1.27
same,glycan array binding signal (z-score),[43],-0.387
same,glycan array binding signal (z-score),[44],-0.3
same,glycan array binding signal (z-score),[45],-0.244
same,glycan array binding signal (z-score),[46],0.883
same,glycan array binding signal (z-score),[47],-0.366
same,glycan array binding signal (z-score),[48],-0.388
